Abeta rescue: A-beta toxicity reversal in yeast. yeast expressing A-beta42, growth rescue, OD600, 48 h; response scale: 0% DMSO, 100% iron-clioquinol control. Potency, µM (titrated, usually from 46.1 µM), hits mostly activators. hit rate 0.063% among 410,000. AID 1347071; further: potency means the concentration at half of the fitted maximal effect; nearly all actives have a fitted effect of over 55% in size
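Yeast A-beta toxicity model in growth medium with pinned compounds, 48 h at 30 C; growth read as absorbance at 600 nm. Normalized to FeCl3/clioquinol equimolar mix (positive) and DMSO (negative).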
Mm-Cpn inhibitor: inhibitors of Methanococcus maripaludis chaperonin TRiC (MmCpn) | Potency, µM (series often up to 76.9 µM), inactives show at the highest dose activity, negative = inhibition, most hits filed as inhibitors | hit rate 0.031% among 330,000 | purified Mm-Cpn ATPase, ADP Transcreener TR-FRET; further: potency means the concentration at half of the fitted maximal effect; on the % scale 0 is the no-effect control and ±100 the full control effect; nearly all actives have a fitted effect of over 80% in size
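Purified archaeal Mm-CPN (25nM final) preincubated 10 min at 37degC with compound, then 10uM ATP for 30 min at 37degC; ADP measured by HTRF Transcreener TR-FRET; buffer 30 mM TRIS pH 7.4, 100mM KCl, 5mM MgCl2, 1mM DTT.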
TDP-43 yeast inh: TDP-43 toxicity inhibition in yeast; TDP-43 expressing yeast growth rescue, BacTiter-Glo, 24 h; Potency, µM (titrated, usually from 46.1 µM), inactives show top-dose growth rescue (activation), usual class: activators; hit rate 1.8% among 410,000; AID 652104; further: potency means the concentration at half of the fitted maximal effect; % of control where 0% means no effect; nearly all actives have a fitted effect of over 50% in size
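Luminescence from BacTiter-Glo reports growth of TDP-43-expressing yeast after 24 hr at 30 deg C with compound. Cells were raffinose-pregrown to mid-log, then seeded in galactose medium at OD600=0.02.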
aSyn rescue: inhibitors of alpha-synuclein toxicity in yeast; hit rate 0.14% among 370,000; Yeast expressing alpha-synuclein, growth rescue, BacTiter-Glo, 24 h; Potency, µM (highest dose often 46.1 µM), for the others: at the top dose growth rescue (activation), actives largely listed as activators; further: potency means the concentration at half of the fitted maximal effect; % of control where 0% means no effect; nearly all actives have a fitted effect of over 65% in size
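Screening used galactose-induced yeast with toxic alpha-synuclein levels, exposed to compound for 24 hr at 30 deg C. Cell growth, read with BacTiter-Glo luminescence, gave the measured signal.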
FUS yeast rescue: suppressors of FUS proteinopathy in yeast; S. cerevisiae FUS-expressing, growth rescue, OD600, 24 h; Potency, µM (highest dose often 76.6 µM), actives largely listed as activators; hit rate 0.24% among 390,000; AID 1347120;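 further: potency means the concentration at half of the fitted maximal effect; plate controls were DMSO vehicle for no effect and reference control for full effect; nearly all actives have a fitted effect of over 55% in size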
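Cultures pregrown in 2.5% raffinose medium are shifted to minimal medium containing 2% galactose to express toxic FUS. Compounds are tested at several concentrations. After 24hr at 30C, growth is quantified at 600 nm absorbance.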
CCT chaperon mod: cytosolic chaperonin activity modulation | purified chaperonin ATPase assay, HTRF ADP detection, 30 min | activity change, % (no concentration beside the values), hits read low | hit rate 0.3% among 360,000 | AID 651819; in the data active means activity change below about -30%; further: on the % scale 0 is the no-effect control and ±100 the full control effect
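We incubate TRiC, 40 or 20 nM final, with library compounds at 76 uM and 10 uM ATP for 30 min at 37 °C. ADP formed is detected with Transcreener HTRF reagents after 30 min at room temperature.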
Active calls of the source: *; [ ] = another dose, or the depositor's remark. An excerpt weighted towards active compounds, which were near 2.3% of everything screened. Unless noted, the call rests on the fitted dose curve; in most records, active means well fitted curve in the direction sought with a large enough effect; inconclusive means small, poorly fitted or top-dose-only effect, or another doubt; inactive means no such curve, though single readings can be large; an effect the other way counts as inactive or inconclusive.

Results for O=C(CCC1CCCCC1)NNC(=O)NC12CC3CC(CC(C3)C1)C2 ?
Abeta rescue: inactive; Mm-Cpn inhibitor: 1%; TDP-43 yeast inh: 0%; aSyn rescue: 2%; FUS yeast rescue: 25µM*; CCT chaperon mod: -2

How did O=C(c1ccco1)N1CCN(S(=O)(=O)c2c(Cl)cccc2Cl)CC1 do in these assays?
Abeta rescue: inactive; Mm-Cpn inhibitor: -1%; TDP-43 yeast inh: 16µM*; aSyn rescue: 8%; FUS yeast rescue: inactive; CCT chaperon mod: 1

How did COc1ccccc1N1CCN(c2cc(C)nc3c(-c4ccc(Cl)cc4)c(C)nn23)CC1 do in these assays?
Abeta rescue: inactive; TDP-43 yeast inh: 17%; FUS yeast rescue: inactive

Results for COc1ccc(C(=O)CC2(C(=O)O)CCCCC2)cc1 ?
Abeta rescue: inactive; Mm-Cpn inhibitor: -10%; TDP-43 yeast inh: 16µM*; aSyn rescue: 14%; FUS yeast rescue: inactive; CCT chaperon mod: -2

Results for COc1cccc(CNC(=O)C[C@H]2CC[C@H]3[C@@H](COc4ccc(NC(=O)c5cccs5)cc4C(=O)N3C)O2)c1 ?
FUS yeast rescue: inactive

What do the screens show for `Cc1nc(/C(N)=N/OC(=O)c2ccccc2Cl)c(C(F)(F)F)o1`?
Abeta rescue: inactive; Mm-Cpn inhibitor: -1%; TDP-43 yeast inh: 28%; aSyn rescue: 0%; FUS yeast rescue: inactive; CCT chaperon mod: -3

Results for CCCC/C=C1/[C@@H](CC)N(Cc2ccc(OC)cc2OC)C2=N[C@@H](c3ccccc3)CC(=O)N21 ?
FUS yeast rescue: inactive

How did COc1ccc(S[C@]2(C(=O)N3CCCC3)CC(=O)N(c3ccsc3)[C@@H]2c2ccc(OC)cc2)cc1 do in these assays?
FUS yeast rescue: inactive

Results for O=S(=O)(NCc1ccc(Cl)cc1)NCc1ccccc1F ?
Abeta rescue: inactive; Mm-Cpn inhibitor: 1%; TDP-43 yeast inh: -12%[0.397 µM]; aSyn rescue: 9%; FUS yeast rescue: inactive; CCT chaperon mod: -3

Results for O=C(Nc1ccon1)c1cccc(C(F)(F)F)c1 ?
Abeta rescue: inactive; Mm-Cpn inhibitor: -2%; TDP-43 yeast inh: -14%; aSyn rescue: 0%; FUS yeast rescue: inactive; CCT chaperon mod: -3

Results for CSc1ccc(/C=C2\C=C(C(O)c3ccc(SC)cc3)c3ccccc32)cc1 (configuration not stated) ?
aSyn rescue: 29%

How did CCn1c(-c2cccnc2Cl)nc2cc(Cl)c(Cl)cc21 do in these assays?
Abeta rescue: inactive; Mm-Cpn inhibitor: 2%; TDP-43 yeast inh: inconclusive; aSyn rescue: 29%; FUS yeast rescue: inactive; CCT chaperon mod: 1

What do the screens show for `O=C(NCc1ccc(C(F)(F)F)cc1)c1cccc2c(-c3cccnc3)coc12`?
Abeta rescue: inactive; TDP-43 yeast inh: 13µM*; aSyn rescue: 12%; FUS yeast rescue: inactive; CCT chaperon mod: 1

How did CC(C)CC(NS(=O)(=O)OCC(Cl)(Cl)Cl)c1ccccc1 (configuration not stated) do in these assays?
Abeta rescue: inactive; Mm-Cpn inhibitor: 1%; TDP-43 yeast inh: -91%; aSyn rescue: -54%; FUS yeast rescue: inactive; CCT chaperon mod: -1

What do the screens show for `O=C1CN(C(=O)C2CCCCC2)C=CN1CCc1ccccc1Br`?
FUS yeast rescue: inactive

Results for CCOC(=O)N1CCC(N(CCN(C)C)C(=S)Nc2ccc(Oc3ccccc3)cc2)CC1 ?
Abeta rescue: inactive; Mm-Cpn inhibitor: 0%; TDP-43 yeast inh: 20%; aSyn rescue: 20µM*; FUS yeast rescue: inactive; CCT chaperon mod: 0

What do the screens show for `COc1ccc(-c2coc3c(C(=O)Nc4cccnc4)cccc23)c(C)c1`?
Abeta rescue: inactive; TDP-43 yeast inh: 18µM*; aSyn rescue: -13%; FUS yeast rescue: inconclusive; CCT chaperon mod: -2

How did COc1ccc(-c2cn3c(C)c(C(=O)N4CCCc5ccccc54)sc3n2)cc1 do in these assays?
Abeta rescue: inactive; TDP-43 yeast inh: 25µM*; aSyn rescue: 20µM*; FUS yeast rescue: inconclusive; CCT chaperon mod: 0

Results for Cc1nc(CS(=O)(=O)c2ccc(Cl)cc2)cc(Sc2ccc(Cl)cc2)n1 ?
Abeta rescue: inactive; Mm-Cpn inhibitor: -8%; TDP-43 yeast inh: 28µM*; aSyn rescue: 4%; FUS yeast rescue: inactive; CCT chaperon mod: -1

Results for CCc1nc(SCc2ccc(Cl)cc2)n[nH]1 ?
Abeta rescue: inactive; Mm-Cpn inhibitor: -1%; TDP-43 yeast inh: 13µM*; aSyn rescue: 3%; FUS yeast rescue: inactive; CCT chaperon mod: -1

What do the screens show for `COc1ccc(S(=O)Cc2ccc(C(=O)N3CCN(c4cccc(C)c4C)CC3)o2)cc1` (configuration not stated)?
Abeta rescue: inactive; Mm-Cpn inhibitor: 3%; TDP-43 yeast inh: 20µM*; aSyn rescue: 5%; FUS yeast rescue: inactive; CCT chaperon mod: 1

How did CCCCCCc1ccc(NC(=O)[C@@H]2CC=C[C@@H]3CCN(Cc4ccccc4)C(=O)[C@@H]32)cc1 do in these assays?
FUS yeast rescue: inactive

How did COc1cccc(N2CCN(S(=O)(=O)c3ccc(-c4ccno4)cc3OC)CC2)c1 do in these assays?
Abeta rescue: inactive; TDP-43 yeast inh: 13µM*; FUS yeast rescue: inactive

How did CCOc1ccc(NC(=O)CSc2nnc(-c3ccc(C)cc3)c(-c3ccc(C)cc3)n2)cc1 do in these assays?
Abeta rescue: inactive; TDP-43 yeast inh: 6%; FUS yeast rescue: inactive

Results for COc1ccc(S[C@]2(C(=O)N3CCN(c4ncccn4)CC3)CC(=O)N(P(=O)(OC)OC)[C@@H]2c2ccc(OC)cc2)cc1 ?
FUS yeast rescue: inactive

Results for Cc1cc2c(cc1C)-c1nnnn1C(N1CCC(Cc3ccccc3)CC1)C(=O)N2 (configuration not stated) ?
Abeta rescue: inactive; TDP-43 yeast inh: 25µM*; aSyn rescue: 0%; FUS yeast rescue: inactive

What do the screens show for `CCOC(=O)c1cnc(-n2cc(C)cn2)nc1Nc1ccccc1OCC`?
Abeta rescue: inactive; Mm-Cpn inhibitor: 1%; TDP-43 yeast inh: 20µM*; aSyn rescue: -15%; FUS yeast rescue: inactive; CCT chaperon mod: 1

What do the screens show for `COc1cc(CCC(=O)NCc2ccc(S(N)(=O)=O)cc2)cc(OC)c1OC`?
Abeta rescue: inactive; Mm-Cpn inhibitor: -1%; TDP-43 yeast inh: -7%; aSyn rescue: 3%; FUS yeast rescue: inactive; CCT chaperon mod: -94*

High-throughput results from PubChem.
